# Sampled rows, rich in hits. Any-hit rate of the full collection: about 6.8%.
# Fluor 339 460: intrinsic fluorescence of library compounds, ex339/em460 – biochemical, MLSMR library, data from DPM-DC assay, artefact control, profiling panel | compound autofluorescence, ex339/em460 nm, NADH buffer; hits give high values; 1 = no-compound wells, NADH background | fluorescence fold increase at 10 µM | 65,000 compounds, 5.5% hits;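 active means at 10 µM, mean starting fluorescence two-fold or more over control wells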;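 further: signal is the first read of a kinetic run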
# Spn DPM-DC inh: blocks S. pneumoniae diphosphomevalonate decarboxylase. purified DPM-DC, PK/LDH coupled NADH fluorescence. 65,000 compounds, 0.49% hits. calls only at 10 µM;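 active means the 320 compounds with the highest percent inhibition in the single-dose primary screen, excluding strongly autofluorescent ones, cut at about 32% in these data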;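 further: kinetic rate of NADH fluorescence loss reporting ADP formed by the decarboxylase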
# Spn MK inh: S. pneumoniae mevalonate kinase inhibition; 65,000 compounds, 0.48% hits; inhibition, % at 10 µM; purified MK, PK/LDH-coupled NADH absorbance 340 nm;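 active means ranked among the strongest by inhibition in the single 10 µM screen, a fixed top-ranked set picked for dose follow-up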
# Abs 340nm: absorbance at 340 nm. 65,000 tested, under 10 active. compound absorbance at 340 nm, fold over control. fold change at 10 µM;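 active means at 10 µM dose, initial 340 nm absorbance at least 2 fold that of control wells; inactive means change under 2 fold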;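 further: initial absorbance extrapolated from kinetic A340 decline of NADH oxidation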
# Spn PMK inh: inhibitors of Streptococcus pneumoniae phosphomevalonate kinase | purified PMK, PK/LDH-coupled NADH absorbance 340 nm | 65,000 compounds, 0.49% hits | inhibition, % at 10 µM;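 active means top-ranked compounds by inhibition in the single 10 µM screen, taking a fixed number of the strongest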;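 further: 0% = full reaction with DMSO carrier and 100% = background rate without enzyme reaction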
# NADH coupling: inhibition of NAD/NADH coupling enzymes, library profiling; 65,000 compounds, 0.02% hits; AID 774; coupled PK/LDH NADH assays, four targets; IC50, µM (series often up to 10 µM), for the others: top-dose inhibition;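 active means single-dose screening hits from any of four coupled enzyme assays that gave an IC50 when retested across doses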;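 further: the DPM-DC format reads NADH fluorescence rather than 340 nm absorbance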
# Numbers without * were called inactive; i = inactive; . = not tested or not shown; + = active, no number.
SMILES,Fluor 339 460,Spn DPM-DC inh,Spn MK inh,Abs 340nm,Spn PMK inh,NADH coupling
CCOC(=O)c1c(NC(=O)c2ccco2)sc2c1CCCCC2,2.1*,.,0,1.1,15,8%
N=c1c(S(=O)(=O)c2ccccc2)cc2c(=O)n3ccccc3nc2n1Cc1ccco1,4*,.,7,1,19,13%
CC(=O)Nc1sc2c(c1C#N)CCCCC2,1,i,10,0.99,15,3%
FC(F)(F)c1ccc(N2CCOCC2)c(Nc2nc3ccccc3n3cnnc23)c1,2.5*,i,4,1,2,2%
CSCCC(NC(C)=O)C(=O)Oc1ccc2c3c(c(=O)oc2c1)CCCC3 (centres undefined),2.1*,.,0,1.1,0,0%
CCOC(=O)N1CCC(N2C(=O)c3ccc(C(=O)NC4CCCCCC4)cc3C2=O)CC1,1.1,i,0,1,0,3%
COc1ccc(CNC(=O)C(OC(C)=O)c2ccccn2)cc1 (centres undefined),1.1,i,2,0.99,11,4%
Nc1ccc(-c2nc3ccccc3[nH]2)cc1,2.1*,.,6,1.1,0,3%
Cc1ccnc(N2CCC(C(=O)Nc3cccc(C(F)(F)F)c3)CC2)n1,1.3,i,2,0.99,11,4%
CCC(=O)N/C(N)=N/c1nc(C)c2cc(OC)ccc2n1,2.1*,.,2,1,1,1%
Cc1cc(C)n(-c2ccc(-n3ccnc3)nn2)n1,1.1,i,0,1,4,1%
O=C(NC1CC1)c1ccc(S(=O)(=O)NC2CCCCCC2)cc1,1.1,i,0,1,5,2%
COc1cccc(OC)c1OCC(O)CN1CCN(c2ccccc2)CC1 (centres undefined),1.1,i,16,0.97,28*,15%
Cc1nn(-c2ccccc2)c2sc(C(=O)OC3CCOC3=O)cc12 (centres undefined),5*,.,6,1.1,13,10%
Cc1occc1-c1nnc(SCC(=O)NC(=O)NC(C)C)n1N,1,i,5,0.99,7,4%
CN1CCc2c(n(CC(O)CN3C(=O)c4ccccc4S3(=O)=O)c3ccccc23)C1=O (centres undefined),1.1,i,5,1,0,2%
CCNc1nc(SC(C)C(=O)OC)nc(N2CCOCC2)n1 (centres undefined),1.1,i,8,1,0,3%
COC(=O)c1[nH]c2ccc(C)cc2c1NC(=O)CN1CCC(C)CC1,1.8,i,9,0.99,0,4%
COC(=O)c1ccc(Cl)c(NC(=O)CN(c2ccc3c(c2)OCO3)S(C)(=O)=O)c1,1.1,i,4,1,7,4%
CCCOC(=O)C1=C(C)NC2=C(C(=O)CC(C)(C)C2)C1c1ccc(N(C)C)cc1 (centres undefined),1.1,i,0,1.1,0,1%
CCc1nnc(NC(=O)CSc2ncc(-c3ccccc3)n2CC)s1,1.1,i,13,1,7,7%
CN(CCc1ccccn1)Cc1ccc(Cl)cc1Cl,1.2,i,44*,1.1,0,15%
COc1ccc(C2c3c(oc4ccc(F)cc4c3=O)C(=O)N2CCN2CCOCC2)cc1OC (centres undefined),1.1,i,4,1.1,2,4%
O=C(c1coc(=O)c(Br)c1)N1CCCc2ccccc21,2.4*,.,11,1.1,0,6%
Cc1nc2nc(C)c(CCC(=O)N3CCOCC3)c(C)n2n1,0.68,+,4,1,6,15%
SMILES,Fluor 339 460,Spn DPM-DC inh,Spn MK inh,Abs 340nm,Spn PMK inh,NADH coupling
N=C1C(c2nc3ccccc3c(=O)[nH]2)=C(O)CN1CCO,1.9,i,0,1,15,10%
CS(=O)(=O)NCCOc1ccc(S(=O)(=O)N2CCCc3ccccc32)cc1,1.1,i,0,1.1,0,0%
CCCc1cc(C(=O)Nc2sc(C)c(C)c2C(=O)OCC)no1,2.4*,.,2,1,4,3%
CCCCC(=O)Nc1cc(N(C)C)nc2ccccc12,3.8*,.,15,1,12,14%
CCCn1c(=O)c(C(=O)Nc2nnc(CC)s2)c(O)c2ccccc21,1.2,i,5,0.99,3,3%
COc1ccc(Cn2c(N)c(C#N)c3nc4ccccc4nc32)cc1OC,1.9,.,0,1,9,2%
Cc1cc(-c2ccc(F)cc2)nc2cc(C(N)=O)nn12,2.1*,i,6,1,4,8%
COc1cc(NC(=O)c2cc(CC(C)C)on2)c(OC)cc1Cl,1.1,i,57*,1,2,7%
O=S(=O)(Cc1ccccc1)N1CCN(Cc2ccc3c(c2)OCO3)CC1,1.1,i,4,1.1,0,1%
Cc1cccc(S(=O)(=O)c2c(N)n(/N=C/c3cccnc3)c3nc4ccccc4nc23)c1,3.7*,.,15,1.1,9,12%
CC(c1ccco1)N(C(=O)CSc1ccc(Br)cc1)c1ccccn1 (centres undefined),1.1,i,1,1,13,5%
CCOC(=O)c1c(NC(=O)c2ccn(CC)n2)sc2c1CCCC2,2.7*,.,4,1,0,13%
N#Cc1nc(-c2cccs2)oc1N1CCOCC1,2.3*,.,6,1.1,0,3%
CCCCCNC(=O)c1ccc2c(=O)n(CC3CCCO3)c(=O)[nH]c2c1 (centres undefined),2*,i,0,1.1,2,1%
CCn1c(/C=N/n2cnnc2)nc2ccccc21,2.1*,.,3,1.2,12,8%
COC(=O)c1cc(COc2ccc3ccc(=O)oc3c2)c(C)o1,2.1*,.,10,1.1,0,5%
COc1ccccc1NC(=O)c1c(NC(=O)c2ccco2)sc2c1CCC2,2.3*,.,2,1.1,4,3%
Cc1c2c(nc3c(C(=O)NC4CCCC4)cnn13)CCCC2,4.9*,.,0,1,23,12%
CCc1ccccc1OCc1nnc(N)s1,1.1,i,5,1.1,0,2%
CCOC(=O)c1[nH]c(C)c(CN(Cc2ccco2)C(=O)C(F)(F)F)c1C,1.1,i,0,1,6,2%
O=C(Nc1cccc2ccccc12)c1cnccn1,1,i,9,1,25*,3%
NC(=O)C1CCN(c2nc(-c3ccccc3)nc3ccccc23)CC1,1,i,6,1,6,1%
CN(Cc1ccccc1)Cc1c(F)cccc1F,1.1,i,52*,1,0,17%
O=c1c2ccccc2nc(-c2ccccc2)n1Cc1ccco1,1.2,i,8,0.99,3,4%
CCCCOc1ccc(C(=O)OC(C)CN(C)C)cc1 (centres undefined),5*,.,5,1,8,7%
